# Assay results from PubChem BioAssay (NCATS).
# Records with an inconclusive call do not appear. Values without a mark were called inactive. Active and inactive are the calls of the source. The call rests on the fitted dose curve; in most records, active means well fitted inhibition curve with a large enough effect; inconclusive means small, poorly fitted or top-dose-only effect; inactive means flat fitted curve, though single readings scatter.
# Experiment: P-glycoprotein substrates identified in KB-8-5-11 adenocarcinoma cell line, qHTS therapeutic library screen (AID 1346987); further: nearly all actives have a fitted effect of over 65% in size
# Conditions: KB-8-5-11 (P-gp overexpressing) viability, CellTiter-Glo, 72 h; series mostly up to 44.5 µM; activity change, negative = cytotoxicity: at the top concentration
# In short: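 Human cervical adenocarcinoma KB-8-5-11 cells, selected in colchicine to over-express P-gp and assayed without it, were exposed for 72 h to titrated compounds. An ATP-based luminescent viability signal gave AC50.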
# On the % scale 0 is the no-effect control and ±100 the full control effect; potency means the concentration at half of the fitted maximal effect.
Structure (SMILES),"activity change, negative = cytotoxicity",outcome,Potency
CO[C@H]1[C@@H](O)[C@H](N)[C@@H](O[C@H]2O[C@H]([C@H](C)N)CC[C@H]2N)[C@H](O)[C@@H]1N(C)C(=O)CN,0.911%,–,–
CN(C)Cc1ccccc1,14.4%,–,–
C=CC(C)(O)CC/C=C(/C)COC(=O)C(C)C1CCC(C)(C=C)O1 (stereo not given),-19%,–,–
O=C(Nc1cnc(Cl)nc1)c1ccc(F)c(F)c1,2.18%,–,–
O=C(NC1CCC1)c1ccc(C#Cc2cccc(F)c2)nc1,-11%,–,–
CC(=O)O[C@@H]1[C@H](O[C@@H]2O[C@@H](CO)[C@H](O)[C@H]2O)[C@@H](O[C@@H]2O[C@@H](C)[C@H](O[C@@H]3OC[C@@H](O)[C@H](O)[C@H]3O)[C@@H](O)[C@H]2O)[C@H](OC(=O)[C@]23CCC(C)(C)C[C@H]2C2=CCC4[C@@]5(C)CC[C@H](O[C@@H]6O[C@H](C(=O)O)[C@@H](O)[C@H](O)[C@H]6O[C@@H]6O[C@H](CO)[C@H](O)[C@H](O)[C@H]6O)[C@@](C)(C=O)C5CC[C@@]4(C)[C@]2(C)C[C@H]3O)O[C@@H]1C (stereo not given in full),–,inactive [at 9.29 µM],–
CC1(C)OC[C@H](NC(=O)Nc2ccc(Br)cc2Br)[C@H](c2ccccc2)O1,-22.9%,–,–
OC1C=C2C3CN(Cc4cc5c(cc43)OCO5)C2CC1O (stereo not given),–,–,13 µM (active)
COC(=O)c1ccc2c(c1)[nH]c1ncnc(NCCCN3CCCCC3)c12,-24.5%,–,–
CCc1c(Cl)c(O)c(Cl)c(O)c1C(=O)O[C@H]1[C@H](O)[C@H](OC)[C@H](OC/C2=C\C=C\C[C@H](O)/C(C)=C\[C@H](CC)[C@@H](O[C@@H]3OC(C)(C)[C@@H](OC(=O)C(C)C)[C@H](O)[C@@H]3O)/C(C)=C/C(C)=C/C[C@@H]([C@@H](C)O)OC2=O)O[C@@H]1C,8.88% [at 17.3 µM],–,–
